# In the library only some 2.6% were active in any assay of this set; here they are far more common.
# eIF4H FP inh: inhibitors of RNA binding by human eIF4H; eIF4H fluorescence polarization binding assay; inhibition, % at 35 µM; hit rate 0.94% among 290,000; AID 2012;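 also: calls also rest on retests at 20 µM and on dose response follow-up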
# A3G deaminase: APOBEC3G (human) deaminase inhibition; hit rate 0.28% among 330,000; Q9HC16; recombinant A3G, ssDNA deamination FAM/TAMRA fluorescence; inhibition, % at 20 µM;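 active = inhibition of at least 40% at 20 µM, with no more than 30% in the related APOBEC3A deaminase screen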;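 also: plate controls were DMSO wells with A3G for no effect and wells lacking A3G enzyme for full effect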
# PHOSPHO1 block: PHOSPHO1 (human) inhibition | recombinant PHOSPHO1, absorbance phosphatase assay | inhibition, % at 13.3 µM | Q8TCT1 | hit rate 1.1% among 290,000; in the data active = inhibition above about 60%
# PABP FP inh: blocks human PABP binding to poly(A) RNA; P11940; fluorescence polarization; calls only at 35 µM; hit rate 1% among 290,000; AID 2014;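 also: calls also rest on retests at 20 µM and on dose response follow-up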
# A3A deaminase: blocks human APOBEC3A ssDNA deamination | P31941 | recombinant A3A, FAM/TAMRA ssDNA deamination fluorescence | inhibition, % at 20 µM | hit rate 0.41% among 330,000 | AID 493011;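 active = at least 40% inhibition at 20 µM here, with at most 30% in a related deaminase screen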;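 also: plate controls were A3A with DMSO for no effect and wells lacking A3A enzyme for full effect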
# PABP1 MLLE inh: inhibitors of microRNA-mediated deadenylation, human PABP1 MLLE binding | inhibition, % at 20 µM | hit rate 0.36% among 360,000 | P11940 | GST-MLLE / FITC-PAM2 fluorescence polarization; in the data active = inhibition above about 35%, passing the limit was not always enough;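 also: plate controls were DMSO wells with GST-MLLE for no effect and wells lacking GST-MLLE protein for full effect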
# A3A conf: APOBEC3A (human) deaminase inhibition, confirmed; hit rate 63% among 1,400; inhibition, % at 20 µM; recombinant A3A, ssDNA deaminase UDG fluorescence assay; shares compounds with A3A deaminase; AID 493151;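 active = inhibition reaching a set limit, 80% of the first screen's cutoff, at 20 µM in any replicate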;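 also: plate controls were DMSO wells with A3A for no effect and wells lacking A3A enzyme for full effect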
# UDG ctr A3A: inhibits UDG, flagging false APOBEC3A inhibitors; shares compounds with A3A deaminase; UDG counterscreen, FAM/TAMRA uracil oligo fluorescence; inhibition, % at 20 µM; 1,000 tested, under 10 active; AID 504714
# A3G conf: confirmation of human APOBEC3G DNA deaminase inhibitors | AID 493152 | shares compounds with A3G deaminase | hit rate 72% among 890 | recombinant A3G ssDNA deaminase, UDG/FAM-TAMRA fluorescence | inhibition, % at 20 µM;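 active = inhibition reaching a set limit in any replicate at 20 µM, the limit being 80% of the first screen's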
# UDG A3G counter: counter-screen for APOBEC3G inhibitors: E. coli UDG | UDG counterscreen, FAM/TAMRA oligo fluorescence | 710 tested, under 10 active | shares compounds with A3G deaminase | inhibition, % at 20 µM;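 active = compounds giving 40% or more inhibition at 20 µM in any one of the three replicates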;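 also: plate controls were DMSO wells with UDG and oligo for no effect and DMSO wells lacking both for full effect; inhibitors lower the FAM signal released by uracil excision and alkaline cleavage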
# Target sequence (P12295 whole entry, looked up): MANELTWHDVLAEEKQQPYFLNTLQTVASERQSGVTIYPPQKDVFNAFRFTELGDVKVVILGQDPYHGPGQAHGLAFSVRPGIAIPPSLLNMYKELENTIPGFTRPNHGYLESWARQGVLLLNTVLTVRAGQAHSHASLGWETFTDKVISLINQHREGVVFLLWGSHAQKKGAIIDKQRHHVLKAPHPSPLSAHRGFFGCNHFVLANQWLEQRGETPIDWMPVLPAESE
# Numbers without * were called inactive; i = inactive; u = inconclusive; x = not tested or not shown; + = active, no number; ! = not active in a repeat. Unless noted, no rule for the calls is given here.
SMILES,eIF4H FP inh,A3G deaminase,PHOSPHO1 block,PABP FP inh,A3A deaminase,PABP1 MLLE inh,A3A conf,UDG ctr A3A,others
CCCCc1nc2ccccc2c(=O)n1-c1ccc(O)cc1,-5,-9,-10,i,-5,-2,x,x,
C[N+]1(C)[C@@H]2CC[C@H]1CC(OC(=O)[C@@H](CO)c1ccccc1)C2 (stereo partly drawn),x,20,23,x,67*,-104,87*,x,
COc1ccc(-c2nn(CCC#N)cc2C(=O)NCc2ccccc2)cc1OC,-2,-6,30,i,-9,7,x,x,
COc1cccc(C2(C#N)CCN(C)CC2)c1,4,-3,-30,i,1,7,x,x,
c1cncc(C2Nc3cccc4cccc(c34)N2)c1,92*,45*,28,+,22,18,x,x,A3G conf=64*
COc1ccc(C2CC(c3c(O)n(CCc4ccccc4)c(=O)[nH]c3=O)=NN2)cc1OC (stereo not drawn),2,-3,16,i,-1,-9,x,x,
COC(=O)C1=C(c2ccc(F)cc2OCc2ccccc2)C[C@@H]2CC[C@H]1N2C(=O)N1CCC(O)(c2ccc(Cl)cc2)CC1,x,-4,x,x,0,11,x,x,
O=C(O)c1cccc2nc3ccccc3nc12,33,72*,56,i,3,29,x,x,A3G conf=24*;UDG A3G counter=2
O=C(O)C1C(C(=O)O)C2(Cl)C(Cl)=C(Cl)C1(Cl)C2(Cl)Cl (stereo not drawn),x,1,x,x,43*,6,15*,-2,
O=C1C=CC(=O)C=C1,x,82*,x,x,5,32,x,x,A3G conf=88*;UDG A3G counter=-3
COC(=O)c1ccccc1-n1c(C)nc2ccccc2c1=O,-5,-7,2,i,-1,8,x,x,
COc1ccc(CN2CCNCC2)c(OC)c1OC,2,-3,-99,i,57*!,0,62*,-2,
COc1ccc(-n2nc(C(=O)NCC(=O)N3CCC4(CC3)OCCO4)c3ccccc3c2=O)cc1OC,29,1,-8,i,-1,5,x,x,
COc1ccc(N/N=C/c2c(O)n(-c3cccc(C)c3)c(=O)[nH]c2=O)cc1,54,54*,8,i,0,11,x,x,A3G conf=24*;UDG A3G counter=-4
C[N+]1(C)CCc2cc3c(cc2[C@H]1[C@@H]1OC(=O)c2c1ccc1c2OCO1)OCO3,-1,23,-4,i,46*!,-15,80*,1,
COc1ccccc1-n1c(-c2ccccc2)nc2ccccc2c1=O,-2,-4,24,i,-4,-10,x,x,
CC[C@]12C=CCN3CCC4(c5cc(Br)c(OC)cc5N(C)C4[C@@](O)(C(=O)OC)[C@@H]1OC(C)=O)C32 (stereo partly drawn),78,16,-96,i,62*,-108,70*,-4,
CNC(=O)OCc1n(C)cc[n+]1C,3,-4,-18,i,40*,-142,82*,-1,
CC(=O)OC1(c2ccccc2)CCN(C2CCCCC2)CC1C (stereo not drawn),0,2,-16,i,-2,0,x,x,
N#CC(Br)Br,x,-4,x,x,1,-21,x,x,
COc1cc2c(cc1OC)-c1c(OC)c(OC)cc3c1[C@H](C2)N(C)CC3,21,-5,4,i,4,13,x,x,
O=c1[nH]c2ccccc2n1C1CCN(C(c2ccccc2OC(F)(F)F)c2nnnn2Cc2ccccc2)CC1 (stereo not drawn),x,x,x,x,x,5,x,x,
COc1ccc(C(c2nnnn2C2CCCC2)N2CCC3(CC2)C(=O)NCN3c2ccccc2)cc1 (stereo not drawn),x,x,x,x,x,13,x,x,
CCCC[N+]12CCC(CC1)C(Cc1ccccc1)C2 (stereo not drawn),-11,-5,33,i,1,-17,x,x,
CCC(CO)NC(=O)C1C=C2c3cccc4[nH]cc(c34)CC2N(C)C1 (stereo not drawn),u,6,46,u,-1,82,x,x,
SMILES,eIF4H FP inh,A3G deaminase,PHOSPHO1 block,PABP FP inh,A3A deaminase,PABP1 MLLE inh,A3A conf,UDG ctr A3A,others
Cc1ccc(N2C(=O)NC(=O)/C(=C\c3cc(C)n(-c4cc(C(=O)O)cc(C(=O)O)c4)c3C)C2=O)cc1,44,17,-20,i,54*,8,28*,0,
CCOC(=O)c1c(/N=C/c2c(O)n(-c3ccc(F)cc3)c(=S)[nH]c2=O)sc2c1CCCC2,4,0,3,i,-2,-13,x,x,
CC(C)c1ccc(N=Cc2c(O)n(C3CC3)c(=S)[nH]c2=O)cc1,-3,-6,20,i,-5,10,x,x,
COc1ccccc1-n1c(O)c(/C=C2\C=Nc3ccccc32)c(=O)[nH]c1=O,u,-9,36,u,-6,-104,x,x,
COc1ccc(N/N=C/c2c(O)n(-c3ccc(C)c(C)c3)c(=O)[nH]c2=O)cc1,24,51*,45,i,-2,7,x,x,A3G conf=17;UDG A3G counter=2
Cc1ccc(N2C(=O)CC(=O)NC2=O)cc1,u,-13,-3,u,-4,-17,x,x,
C[N+]12CCC(CC1)C(=C(c1ccccc1)c1ccccc1)C2,2,22,16,i,75*,-50,71*,-2,
O=c1[nH]c(=O)n(-c2cccc3ccccc23)c(O)c1/C=N/N1CCCCCC1,9,68*,20,i,-2,-5,x,x,A3G conf=-4;UDG A3G counter=1
O=C(CCNC(=O)N1C[C@H]2C[C@@H](C1)c1cccc(=O)n1C2)Nc1ccc(F)cc1,10,-7,34,i,2,7,x,x,
O=[N+]([O-])c1cc([As](=O)(O)O)ccc1O,x,6,x,x,83*,4,51*,-1,
CCOC(=O)C(O)(c1ccc(N=c2ccccn2C)cc1)C(F)(F)F (stereo not drawn),-10,13,20,i,44*,-52,32*,-3,
O=C1NC(=O)C(Sc2ccccc2[N+](=O)[O-])C(=O)N1,2,46*,2,i,-3,34,x,x,A3G conf=63*;UDG A3G counter=-4
CN(C)c1ccc(CCN2CCOCC2)cc1,x,-17,x,x,-7,6,x,x,
C[C@H]1CC[C@H]2NCCN[C@H]2C1,-5,-6,33,i,62*,-2,3,2,
O=[N+]([O-])c1ccc(O)c([N+](=O)[O-])c1,x,-8,x,x,-1,4,x,x,
CC[N+](C)(CC)CCCOC(=O)C(O)(c1ccccc1)C1CCCCC1 (stereo not drawn),-8,17,0,i,50*,-102,81*,-1,
Cc1nn(CCC#N)c2c1P(=S)(N1CCCC1)OC(c1ccc(F)cc1)=N2 (stereo not drawn),5,67*,103*,i,2,-19,x,x,A3G conf=67*
CCCC[N+]12CCC(CC1)C(C(O)(c1ccccc1)c1ccccc1)C2 (stereo not drawn),+,14,8,i,41*,-107,64*,-3,
CC(=O)N1CCC(N2CCCC(C(=O)c3cccc(Cl)c3)C2)CC1 (stereo not drawn),-8,0,-1,i,2,8,x,x,
C[N+]1(C)C2CCC1CC(OC(=O)c1c[nH]c3ccccc13)C2 (stereo not drawn),x,18,x,x,72*,-126,84*,2,
